# High-throughput results from PubChem BioAssay.
# The sample as a whole holds a higher share of hits than the screen did.
# Vaccinia mCherry: inhibitors of vaccinia virus infection (mCherry reporter signal) | 310,000 tested, 0.63% active | AID 720579 | Potency, µM (top dose mostly 36.5 µM), inactives show at the top dose activity change, negative = inhibition, usual class: inhibitors | Vaccinia virus mCherry reporter infection, fluorescence; calls by dose curve; tested in A549 cells; further: potency means the concentration at half of the fitted maximal effect; on the % scale 0 is the no-effect control and ±100 the full control effect; nearly all actives have a fitted effect of over 35% in size
# Marburg entry inh: blocks Marburg virus binding to or entry into cells. Marburg virus pseudotyped entry inhibition, cell reporter. Potency, µM (titrated, usually from 37.8 µM), inactives show at the top dose activity change, negative = inhibition, most hits filed as inhibitors. 300,000 tested, 1.8% active. AID 540276; calls by dose curve; tested in HEK293 cells; further: potency means the concentration at half of the fitted maximal effect; on the % scale 0 is the no-effect control and ±100 the full control effect
# LASV entry inh: Lassa virus entry inhibition; Potency, µM (titrated, usually from 37.9 µM), inactives show at the highest dose activity change, negative = inhibition, usual class: inhibitors; AID 540256; Lassa virus pseudotype entry inhibition, cell reporter; 300,000 tested, 1.2% active; calls by dose curve; tested in HEK293 cells; further: potency means the concentration at half of the fitted maximal effect; on the % scale 0 is the no-effect control and ±100 the full control effect; nearly all actives have a fitted effect of over 50% in size
# Cycloheximide cs: counter-screen for Shiga toxin inhibitors: cycloheximide protein synthesis inhibition. 300,000 tested, 12% active. max response, %. cell reporter, cycloheximide protein synthesis inhibition counterscreen; in the data active means max response mostly above about 13%, no sharp cut-off; inactive means mostly below about 14%; further: read at 38.3 µM for the half of the compounds with a filed dose; 0% is about no effect
# Vaccinia Venus: inhibitors of vaccinia virus (Venus reporter). Vaccinia virus Venus reporter expression, fluorescence. 330,000 tested, 0.46% active. Potency, µM (series often up to 36.5 µM), inactives show at the highest dose activity change, negative = inhibition, most hits filed as inhibitors. AID 720580; calls by dose curve; tested in A549 cells; further: potency means the concentration at half of the fitted maximal effect; on the % scale 0 is the no-effect control and ±100 the full control effect; nearly all actives have a fitted effect of over 30% in size
# Shiga inhibitor: inhibitors of Shiga toxin in Vero cells | Vero cells, Shiga toxin protein synthesis inhibition reporter | inhibition, % at 38.7 µM | 290,000 tested, 9.2% active | AID 2315; in the data active means inhibition mostly above about 28%, no sharp cut-off; inactive means mostly below about 43%; further: 0% is about no effect
# The depositor's hits bear a star; i = inactive; ? = inconclusive; nt = no result shown; [ ] = remark or other dose.
SMILES,Vaccinia mCherry,Marburg entry inh,LASV entry inh,Cycloheximide cs,Vaccinia Venus,Shiga inhibitor
Cc1ccc(C)c(NC(=O)C2CC(=O)N(C3CCCCC3)C2)c1 (centres undefined),-10%,-4%[46.1 µM],10%[46.1 µM],-4,2%,17
COc1ccc(-c2noc(N3CCCC(C(=O)Nc4ccc(F)cc4F)C3)n2)cc1 (centres undefined),-8%,nt,nt,14*,-23%,23*
Cc1cc(NC(=O)CSc2nnnn2-c2ccccc2)no1,10%,-8%[46.1 µM],-14%,-3,1%,-3
C[C@@H]1C[C@H]2CC(=O)N3[C@H](CC(=O)N2[C@H]1c1ccccc1)C[C@@H](C)[C@@H]3c1ccccc1,nt,15%[14.2 µM],nt,nt,nt,nt
COc1cccc(-c2nn(-c3ccccc3)cc2CNC(C)Cn2cncn2)c1 (centres undefined),-7%,?,-28%,34*,1%,111*
Cc1ccc(C)c(CN2C(=O)c3ccccc3S(=O)(=O)c3ccc(C(=O)Nc4ccccc4C(F)(F)F)cc32)c1,-8%,?,-2%[46.1 µM],nt,-7%,nt
COc1ccc2oc(-c3ccccc3[N+](=O)[O-])cc(=O)c2c1,?,-30%[46.1 µM],nt,41*,-16%,81*
CCN(CC)c1ccc(C(=O)OCC(=O)Nc2sccc2C#N)cc1,i,-2%,?,27*,-15%,39*
COc1cccc(NC(=O)CN(C)C(=O)c2ccccc2-c2nc3ccccc3s2)c1,-27%,7.1µM*,-19%,nt,-19%,nt
Cc1cccc(-c2noc(-c3cc(-c4ccc(F)cc4)n[nH]3)n2)c1,-1%,nt,-3%[46.1 µM],nt,-1%,nt
CCn1c(=O)c2cc(C(=O)N3CCN(C)CC3)sc2c2ccccc21,41%,nt,nt,1,-6%,11
Cc1ccc(C)c(OCC(=O)O/N=C(\N)c2ccccn2)c1,-23%,?,?,28*,-17%,88*
Cc1c(C(=O)Nc2nc3ccccc3[nH]2)oc2c(Cl)cccc12,-15%,9%[46.1 µM],?,32*,-20%,76*
CC(=O)Nc1ccc(NC2=CC(=O)c3ccccc3C2=O)cc1,-21%,?,1%[46.1 µM],55*,-4%,111*
Cc1nc2nc(-c3ccc(Cl)cc3)cn2nc1C,?,-12%,?,38*,0%,93*
CCCCN(C)C(=O)CN1C(=O)CCn2nc(-c3cn(C)c4ccccc34)cc21,-12%,nt,0%[46.1 µM],nt,-10%,nt
O=C(N/N=C/c1cccnc1)c1ccc2c(c1)OCO2,nt,nt,nt,38*,nt,55*
O=C(COc1ccc(Br)cc1)N1CCc2ccccc2C1,-1%,?,8%[46.1 µM],10,-12%,24
Cc1cccc2sc(NC(=O)C3CCCO3)nc12 (centres undefined),-1%,24%,-17%,32*,-12%,111*
CC(NC(=O)/C=C/c1ccco1)c1nc2ccccc2n1Cc1ccccc1F (centres undefined),1%,-8%,-10%,27*,?,60
CCS(=O)(=O)N1CCN=C1SC(C)c1ccccc1 (centres undefined),nt,nt,nt,-3,nt,4
N#Cc1cc2c(nc1SCc1ccncc1)CCC2,-12%,?,16%,43*,-20%,102*
COc1ccc(Sc2nc(-c3ccccn3)ncc2OC)cc1,?,16µM*,21µM*,0,?,24
CCCCn1cnc2c([nH]c3cc(OC)ccc32)c1=O,nt,-2%,?,2,?,21
CC(C)CCNC(=O)c1cccc(S(=O)(=O)N2CCc3ccccc32)c1,?,?,4µM*,-1,-30%,-15
SMILES,Vaccinia mCherry,Marburg entry inh,LASV entry inh,Cycloheximide cs,Vaccinia Venus,Shiga inhibitor
O=C(Nc1ccc(N2CCOCC2)cc1)c1nc2ccccc2s1,?,?,-8%[46.1 µM],54*,13%,91*
COc1ccc(C2CC(c3ccccc3)=NN2c2ccc(N)cc2)cc1 (centres undefined),-7%,?,?,39*,-19%,44*
Cc1ccccc1OCCCn1c(=O)sc2ccccc21,-3%,-15%[46.1 µM],12%,66*,-16%,106*
C=CCSc1nnc(-c2cc3c(s2)-c2ccccc2CC3)o1,nt,7%[46.1 µM],-9%,14*,?,52*
O=C(NCc1ccccc1)C(=O)NCC1COc2ccccc2O1 (centres undefined),?,-22%[46.1 µM],?,-2,?,3
Cc1ccc2nc(N3C(=O)C(O)=C(C(=O)c4cc5ccccc5o4)C3c3cccs3)sc2c1 (centres undefined),-8%,3%,?,62*,9%,98*
CCOC(=O)c1c(S(=O)(=O)N2CCCC(C(=O)N3CCN(c4cc(C)ccc4C)CC3)C2)c(C)n(C)c1C (centres undefined),-18%,nt,6%[46.1 µM],nt,-16%,nt
Clc1cccc(Nc2nc(-c3ccncc3)cs2)c1,?,?,?,0,?,-5
CC1CCCN(C(=S)NCCc2ccccc2)C1 (centres undefined),-16%,-29%,?,26*,-12%,54*
O=c1cc(-c2ccccc2)oc2cc(O)ccc12,30%,nt,nt,51*,5%,77*
Cc1occc1C(=O)O/N=C(\N)c1ccccc1,-9%,?,?,51*,-6%,72*
CNC(=O)CN(CCc1ccccc1)S(=O)(=O)c1ccc(OC)cc1,nt,nt,nt,-1,nt,-4
CC(C)C(OC(=O)/C=C/c1ccc2c(c1)OCO2)C(=O)NC(N)=O (centres undefined),-4%,11%[46.1 µM],?,5,3%,26
O=C(O)c1cnn(-c2nc(-c3ccc(Br)cc3)cs2)c1C(F)(F)F,nt,nt,nt,45*,nt,53*
CNC(=O)OCc1snc(-c2ccccc2)c1COC(=O)NC,i,nt,nt,nt,-3%,nt
C=C(C(=O)c1ccccc1)C(NC(C)(C)C)c1ccccc1 (centres undefined),18µM*,?,?,nt,?,nt
O=C(Nc1ccc(Oc2cccnc2)nc1)c1ccc(C(F)(F)F)cc1,-15%,5.6µM*,-13%[46.1 µM],17,-11%,19
Cc1cc(N2CCOCC2)nc2ccccc12,i[1.46 µM],18%,8%,15*,-19%,49*
O=C(OCc1cnc(Cl)s1)c1cccc(Cl)c1,nt,6%,1%,5,-10%,3
COc1ccc2c(c1)c1c(c(=O)n(-c3ccccc3C)c(=O)n1CC(=O)Nc1c(C)cccc1C)n2C,-18%,nt,3%[46.1 µM],nt,-17%,nt
Cc1c(C(=O)N2CCN(c3ccccn3)CC2)oc2c(F)cccc12,i,1%[46.1 µM],17%[46.1 µM],20,-8%,-6
CCOC(=O)N1CCN(CCCc2ccccc2)CC1,-12%,-3%,-9%,3,-5%,28
O=C(NCC1CCOCC1)c1ccc(OC2CCN(Cc3ccccn3)CC2)cc1,-2%,nt,nt,1,-10%,-3
Oc1ccc2c(c1)C1CCCC1(N1CCOCC1)O2 (centres undefined),-14%,22%,14%,9,-4%,10
CCNC(=O)COC(=O)c1[nH]c(C)c(C(=O)OC)c1C,i,?,0%,43*,-4%,71*
O=C(NC(=S)N1CCN(c2ccc(O)cc2)CC1)c1cccs1,nt,nt,nt,24*,nt,84*
COC1=CC2C(=O)C([C@@H]3c4ccccc4C[C@]23C)C1(O)c1cccc(OC)c1 (some centres undefined),nt,4%[14.2 µM],nt,nt,nt,nt
Cn1c(=O)c(/C=C/c2ccccc2)nc2ccccc21,i,?,-16%,34*,-16%,73*
COc1ccc(C2OC(CCc3ccccc3)CC3=C2C(=O)OC(C)(C)O3)cc1 (centres undefined),21%,nt,nt,nt,-9%,nt
COc1ccccc1Nc1nc(NCc2ccco2)c2ccccc2n1,?,?,-20%,24*,-17%,32
